# Test results reported in PubChem BioAssay (NCI).
# Compounds without any hit were thinned out: in the full panel of roughly 83,000, 20% have a hit.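 Note: values are percent growth. 100 is the growth of untreated cells, values between 100 and 0 indicate rising inhibition; between -100 and 0 indicates cell death.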 Values without a mark were called inactive. Activity calls are given as the source filed them. How the source made its calls: active means growth percent below 10; inactive means the rest.
# Assays:
# Assay in all cases: NCI-60 one-dose screen, 48 h (100 = growth as untreated, 0 = no growth, -100 = all killed)
# Conditions in all cases: 10 µM
# [1] = system: DU-145 prostate
# [2] = system: K-562 leukemia
# [3] = system: MALME-3M melanoma
# [4] = system: MDA-MB-231 breast
# [5] = system: RXF 393 renal
# [6] = system: SF-268 CNS
# [7] = system: SF-295 CNS
# [8] = system: SF-539 CNS
# [9] = system: UACC-257 melanoma
# [10] = system: M14 melanoma
# [11] = system: HCT-15 colon
# [12] = system: HT29 colon
# [13] = system: SNB-75 CNS
# [14] = system: SNB-19 CNS
# [15] = system: U251 CNS
# [16] = system: PC-3 prostate
# [17] = system: SK-MEL-5 melanoma
# [18] = system: UACC-62 melanoma
# [19] = system: LOX IMVI melanoma
# [20] = system: SK-MEL-28 melanoma
SMILES,growth [1],growth [2],growth [3],growth [4],growth [5],growth [6],growth [7],growth [8],growth [9],growth [10],growth [11],growth [12],growth [13],growth [14],growth [15],growth [16],growth [17],growth [18],growth [19],growth [20]
Cc1c[nH]c(=O)n(Cc2nnc(CCC(=O)c3nc4ccccc4[nH]3)o2)c1=O,-35.3% (active),10.4%,47.8%,26.1%,-7.83% (active),36.6%,21.5%,-15.2% (active),81.4%,-16.7% (active),65.3%,8.43% (active),-33% (active),33.2%,16.6%,19.3%,13.2%,41%,35.6%,40.9%
CC(=O)OC/C=C(/C)C[P+](c1ccccc1)(c1ccccc1)c1ccccc1,58.3%,28.4%,61.7%,75.2%,98%,76.7%,41.6%,64.2%,69.7%,46.6%,73.3%,59.8%,76.8%,47%,35.8%,41.3%,43.1%,47.6%,55.2%,69%
COc1cc(/C=C/c2cc(/C=C/c3ccc(O)c(OC)c3)nc(N)n2)ccc1O,13%,5.49% (active),-28.9% (active),3.39% (active),-63.9% (active),3.56% (active),-5.25% (active),11.9%,-1.9% (active),-26.1% (active),29.5%,-76.2% (active),5.5% (active),23.2%,2.97% (active),13%,-18.4% (active),-57.7% (active),-16.1% (active),9.55% (active)
O=C1c2ccccc2C(=O)c2c1ccc1c(=O)n(-c3ccccc3C(F)(F)F)nnc21,47.7%,15.2%,-51.3% (active),3.26% (active),28.9%,43.2%,52.5%,-27.2% (active),-23.6% (active),5.14% (active),3.36% (active),31.5%,34.6%,18.2%,17.7%,12.9%,-94.3% (active),,-5.7% (active),63.5%
O=C(O)c1cn(C2CC2)c2cc(N3CCN(C(=O)c4cc(-c5ccc(Cl)cc5)nc5ccccc45)CC3)c(F)cc2c1=O,105%,83.7%,107%,76.3%,73.6%,89%,91.3%,93.8%,107%,84.4%,90.8%,96.1%,77.2%,86%,96%,70.7%,85.4%,,63.4%,96.6%
CCN1C(=O)CC(SC2CC(=O)N(CC)C2=O)C1=O (stereo not given),101%,82.7%,97.6%,105%,111%,96.1%,106%,100%,100%,97.6%,105%,79.7%,97.4%,95.7%,102%,101%,104%,102%,95.2%,112%
O=C(CNc1nnc(-c2cccnc2SCc2ccccc2)s1)Nc1nc(Cl)cc(Cl)n1,100%,109%,98.8%,104%,124%,91.5%,103%,110%,157%,106%,108%,123%,74.1%,103%,119%,112%,113%,,105%,110%
O=C(O)COc1c(Cl)cc([N+](=O)[O-])cc1Cl,111%,92.2%,97.1%,117%,102%,96.5%,100%,99.5%,79.7%,88.7%,103%,86.2%,102%,112%,97.5%,65.3%,96.3%,,100%,102%
COc1cccc(N=Nc2cccc(OC)c2)c1,112%,87.8%,101%,84%,91.2%,103%,92.8%,95.4%,90.9%,90.7%,91.1%,94.9%,102%,97%,79.4%,67.7%,99.1%,,96.7%,99.6%
CC1(C)N=C(N)N=C(N)N1c1cccc(C#N)c1,46.7%,20.7%,70.7%,78.4%,50.7%,29.8%,35.3%,46.2%,73.3%,40%,33%,35.9%,77.4%,66.8%,28.5%,43.1%,52.4%,,21%,95%
COc1cc(-c2nn(-c3cccc(NC(=O)CCN4CCN(Cc5ccccc5)CC4)c3)cc2-c2ccncc2)ccc1Cl,7.55% (active),-43.1% (active),-60.7% (active),-14.7% (active),-50.6% (active),19.1%,-46.5% (active),-74.3% (active),-58.2% (active),-61.3% (active),11.8%,-20.2% (active),-10.3% (active),39.9%,6.53% (active),7.06% (active),-95.3% (active),,-88.6% (active),-85.4% (active)
O=C(CSc1nccc(Nc2cccc3ccccc23)n1)c1ccc(Cl)cc1,116%,84.3%,101%,79.1%,106%,95%,95%,94.5%,109%,85.8%,101%,86.9%,88%,89.3%,96.1%,83.9%,98.3%,70.2%,77.6%,106%
Clc1nc2ccc(Br)cc2cc1-c1nc2ccccc2[nH]1,99.4%,86.1%,97.2%,64.6%,10.6%,59.3%,86.7%,107%,102%,105%,92.3%,106%,42.4%,91%,81%,39.6%,84.7%,90.9%,69.5%,105%
Clc1ccc(/C=C2\CCCC3C2=Nc2ccccc2NC3c2ccc(Cl)cc2)cc1 (stereo not given),89.2%,47.2%,89.7%,97.6%,65.3%,80%,83.3%,92.3%,79.9%,29.1%,63.7%,16%,88.2%,92%,20.8%,77.3%,88.7%,,-27.5% (active),101%
NS(=O)(=O)c1ccc(Br)cc1,114%,109%,103%,99.3%,113%,98.3%,88.3%,96.3%,88.2%,86.3%,94.8%,91.8%,93.2%,96.9%,102%,75.6%,104%,,98.5%,104%
CCN(CC)CC(=O)N(CC)c1ccc(C)c(Cl)c1,103%,108%,96.2%,113%,105%,92.9%,101%,108%,88.7%,100%,101%,90.1%,96.9%,104%,87%,88.2%,98.4%,,93.2%,108%
